In the library only some 10% were active in any assay of this set; here they are far more common.
ALDH1A1 block – ALDH1A1 (human) enzyme inhibition | P00352 | Purified ALDH1A1, NADH fluorescence, propionaldehyde substrate | Potency, µM (top dose mostly 75.3 µM), inactives show top-dose activity, negative = inhibition, actives largely listed as inhibitors | 220,000 compounds, 7.3% hits; active = well fitted inhibition curve with a large enough effect, not every such curve was filed as active; inconclusive = small, poorly fitted or top-dose-only effect, or another doubt; inactive = no such curve, though single readings can be large or run the other way;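 also: potency is read from the fitted curve at half-maximal effect; plate controls were no enzyme wells and a reference inhibitor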
HPGD inh – blocks human HPGD enzyme activity; P15428; 150,000 compounds, 4.3% hits; Potency, µM, inactives show at the highest dose activity change, negative = inhibition, most hits filed as inhibitors; purified HPGD, NADH fluorescence kinetic, PGE2 substrate; active = well fitted inhibition curve with a large enough effect, not every such curve was filed as active; inconclusive = small, poorly fitted or top-dose-only effect, or another doubt; inactive = no such curve, though single readings can be large or run the other way; also: potency is read from the fitted curve at half-maximal effect
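NADH formation kinetics: reaction with 30 uM PGE2 and 1 mM NAD+ (final), 20 nM enzyme, Tris-HCl pH 8 with Tween 20, after 15 min compound preincubation at room temperature. Fluorescence change, last versus first of five reads.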
GLA inh pH 4.5 – inhibitors of human alpha-galactosidase A at pH 4.5; P06280; purified enzyme, 4-MU-alpha-Gal fluorescence, pH 4.5; activity change, negative = inhibition, % at 105 µM; 230,000 tested, under 10 active; AID 1467;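 also: 0% = full activity with enzyme and -100% = basal without enzyme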
PNC inhibitor – perinucleolar compartment assembly inhibition; PC3M PTB-GFP, PNC prevalence imaging, 16 h; active compounds read low; activity change (PNC), negative = inhibition, % at 10 µM; 140,000 compounds, 3.1% hits; AID 2417;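 active = readout at or below -70, meaning at least 70% loss of cells showing the perinucleolar compartment, a nuclear body marking cancer cells; inconclusive = readout between -30 and a set limit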;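 also: plate controls were DMSO wells for no effect and camptothecin positive control wells for full effect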
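PC3M cells stably expressing PTB-GFP, 750–1000 cells/well, treated 16 h at 37 °C with compound (23 nl of library stock), in duplicate. After paraformaldehyde fixation and Hoechst stain, imaged at 20x; PNC prevalence scored by image analysis.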
aGal spleen mod – alpha-galactosidase A (human) modulation | P06280 | human spleen homogenate, 4MU-alpha-Gal fluorescence, 40 min | Potency, µM (titrated, usually from 80 µM), for inactives: at the top dose activity change, negative = inhibition, most hits filed as inhibitors | 240,000 compounds, 0.008% hits;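 also: potency is read from the fitted curve at half-maximal effect; 0% = enzyme with vehicle and -100% = no enzyme basal signal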
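Inhibition or activation of alpha-galactosidase in human spleen homogenate is scored by 4-MU fluorescence after 40 min at 37C, pH 5.0, with 1 mM substrate. AC50s come from concentration-response fitted to the Hill equation.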
12-hLO inh – inhibitors of human 12-lipoxygenase (ALOX12) | 150,000 compounds, 0.12% hits | P18054 | purified 12-hLO, xylenol orange hydroperoxide absorbance | AID 1452 | Potency, µM (titrated, usually from 57.1 µM), for inactives: top-dose activity change, negative = inhibition, actives largely listed as inhibitors; also: potency is read from the fitted curve at half-maximal effect; nearly all actives have a fitted effect of over 55% in size
Target sequence (P18054 whole entry, looked up): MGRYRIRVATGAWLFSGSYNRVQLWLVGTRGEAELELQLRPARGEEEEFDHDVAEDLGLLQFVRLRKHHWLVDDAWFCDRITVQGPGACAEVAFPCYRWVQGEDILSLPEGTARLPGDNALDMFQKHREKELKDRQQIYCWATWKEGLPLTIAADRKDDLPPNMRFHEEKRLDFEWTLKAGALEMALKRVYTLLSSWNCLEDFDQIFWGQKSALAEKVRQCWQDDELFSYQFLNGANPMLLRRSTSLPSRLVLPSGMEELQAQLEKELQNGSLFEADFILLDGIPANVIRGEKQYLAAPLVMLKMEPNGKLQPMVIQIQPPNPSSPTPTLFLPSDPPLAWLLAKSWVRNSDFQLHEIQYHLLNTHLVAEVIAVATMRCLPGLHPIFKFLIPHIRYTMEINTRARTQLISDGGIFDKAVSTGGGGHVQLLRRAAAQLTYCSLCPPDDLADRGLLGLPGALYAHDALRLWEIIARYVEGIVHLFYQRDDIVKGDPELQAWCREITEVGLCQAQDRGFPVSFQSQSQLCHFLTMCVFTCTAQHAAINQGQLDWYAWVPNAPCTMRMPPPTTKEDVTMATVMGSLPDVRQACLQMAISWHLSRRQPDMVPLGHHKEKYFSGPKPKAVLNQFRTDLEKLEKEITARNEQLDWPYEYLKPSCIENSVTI
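Hydroperoxide formation by human 12-lipoxygenase from 40 uM arachidonic acid was followed colorimetrically via ferric-xylenol orange complex, using the 573/405 nm absorbance ratio. Enzyme concentration was 150 nM, with 30 min reaction at room temperature.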
Numbers without * were called inactive; ? = inconclusive; . = no result given; [ ] = dose if it differs, or a comment. Unless noted, calls follow the shape of the dose curve; as a rule, active = well fitted curve in the direction sought with a large enough effect; inconclusive = small, poorly fitted or top-dose-only effect, or another doubt; inactive = no such curve, though single readings can be large; an effect the other way counts as inactive or inconclusive. Unless noted, % is scaled to controls: 0 for no effect and ±100 for the full control effect.

SMILES	ALDH1A1 block	HPGD inh	GLA inh pH 4.5	PNC inhibitor	aGal spleen mod	12-hLO inh
COc1cc(C2C3C(=O)N(Cc4ccccc4)C(=O)C3ON2c2ccccc2)cc(OC)c1O (stereo not drawn)	?	-21.5%	-1.6	-0.9	-0.5%	-17.2%
Cc1cc(C(=O)N/N=C/c2ccc([N+](=O)[O-])cc2)c2ccccc2n1	4.1%	.	-12.4	.	-0.1%	.
COc1ccccc1N(CC(=O)Nc1cc(C)on1)S(=O)(=O)c1ccc(Cl)cc1	1.2%	14.1µM*	-5.9	-12.9	-4.4%	-3.5%
CCCCSC1=N/C(=C/c2ccsc2)C(=O)N1c1ccccc1	?	-25.2%	-3.9	-14.4	5.5%	0.3%
COc1cccc(-c2cc(C(=O)N3CCCc4ccccc43)no2)c1	?	-9.7%	-3.9	32.1	-0.7%	-0.9%
COc1cc2c(cc1OC)CN(CCC(=O)c1ccc(Br)cc1)CC2	0.199µM*	.	-2.5	.	-6.9%	.
COc1ccc(NC(=O)C(c2cc3c(cc2[N+](=O)[O-])OCO3)N2CCN(C=O)CC2)cc1 (stereo not drawn)	?	-20.1%	-3.2	?	-1.6%	-1.6%
Cn1c(=O)c2cc3c(nc2n(C)c1=O)CC(c1ccccc1)CC3=O (stereo not drawn)	14.1µM*	.	-7.6	.	7.9%	.
O=C(O)CO	.	.	.	.	9.5%	.
COc1cccc(-n2c(CN3CCN(c4cccc(C)c4)C(C)C3)nc3ccc([N+](=O)[O-])cc3c2=O)c1 (stereo not drawn)	?	-8.4%	-9.8	?	3.6%	-2.9%
Cc1cccc(NC(=S)NC(=O)/C=C/c2ccco2)c1	23.8µM*	.	6.3	.	5.6%	.
O=C1CC(N2CCSCC2)C(=O)N1c1ccc(F)cc1 (stereo not drawn)	.	.	0.2	.	-3.5%	.
O=C1C[C@H](c2ccccc2Cl)N1S(=O)(=O)c1ccccc1[N+](=O)[O-]	.	.	.	.	-1.2%	.
Cc1noc(NC(=O)Nc2ccccc2F)c1C#N	-2.2%[13.5 µM]	-0.8%	.	.	.	3.2%[11.4 µM]
CC(C)C(=O)NCCSc1c[nH]c2ccccc12	-2.6%	-17.5%	8.3	31.8	1.0%	-2.8%
N#CC1=C(N)SC(N)=C(C#N)C1c1cccc(Oc2ccccc2)c1	10µM*	22.4µM*	-10.8	?	-1.3%	-17.5%
CN(C)c1ccc(C2(O)C(=O)c3ccccc3C2=O)cc1	-5.5%	-7.2%	3.5	-22.3	4.5%	1.0%
Cn1c(=O)c([N+](=O)[O-])c(Cl)c2ccccc21	17.8µM*	.	-0.1	.	-5.4%	.
CCNc1nc(C)c(CN(C(C)=O)c2ccccc2)nc1C#N	?	?	21.6	-25.6	?	4.0%
COc1cc2c(cc1OC)-c1nnc(C)n1C(C)(C)C2	-2.0%	-6.7%	.	11.4	5.1%	-3.8%
N#CC1=C(S)N(c2ccccc2)C(c2cccs2)NC1=O (stereo not drawn)	20µM*	31.6µM*	4.3	35.3	0.6%	2.4%
CCCSc1cc(NCCOC(=O)CCC)c([N+](=O)[O-])c2nonc12	?	-16.8%	-2.7	15.7	-4.6%	-8.6%
CN(C)c1ccc(/C=C(/C#N)C(=O)NCc2ccccc2)o1	?	-10.6%	0.0	-83.2*	4.5%	-3.9%
CCn1c(SCC(=O)NNC(=O)c2ccc(OC)cc2)nnc1-c1cccnc1	-2.9%	.	-0.4	.	-2.9%	.
O=C(O/N=C(\c1ccccc1)c1ccncc1)c1ccccc1Cl	?	.	1.2	.	-13.9%	.
N[C@@H](Cc1ccccc1)c1nnc2sc(SCc3ccccc3)nn12	28.2µM*	28.2µM*	-24.7	23.8	1.3%	-2.0%
COc1ccc(-c2nnc(Nc3ccc(OC)c(C(=O)N4CCCCC4)c3)c3ccccc23)cc1	?	14.1µM*	2.2	-22.8	-3.7%	-17.4%
Cc1ccc(OCCC(=O)Nc2ccc(F)c(Cl)c2)cc1	8.7%	-6.0%	0.7	22.6	-5.9%	1.2%
O=C1c2ccccc2C(=O)N1OCc1ccccc1[N+](=O)[O-]	25.1µM*	.	3.9	.	-7.2%	.
N#C/C(=C\c1cc2ccccc2nc1N1CCOCC1)C(=O)Nc1ccc(N2CCOCC2)cc1	-11.6%	-20.9%	-3.2	?	-1.3%	-3.0%
